In the library only some 11% were active in any assay of this set; here they are far more common.
BAZ2B inh – qHTS Assay for Inhibitors of BAZ2B; AlphaScreen BAZ2B-H3K14Ac peptide displacement; Potency, µM (doses to about 114 µM), without a hit: at the top dose activity change, negative = inhibition, usual class: inhibitors; AID 504333, 2011; actives 4.4% (n = 360,000); Bromodomain adjacent to zinc finger domain protein 2B (Homo sapiens), Q9UIF8; further: on the % scale 0 is the no-effect control and ±100 the full control effect; nearly all actives have a fitted effect of over 60% in size
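Compounds, titrated to a top concentration of 110 uM, were incubated 30 min at room temperature with preformed BAZ2B/acetyl-K14 H3 peptide complex (50 nM each). Proximity signal was measured by AlphaScreen after 20 min with beads.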
HP1b binding inh – HTS for Inhibitors of HP1-beta Chromodomain Interactions with Methylated Histone Tails | AlphaScreen HP1-beta / biotin-H3K9me3 peptide binding | actives 0.56% (n = 390,000) | AID 540317, 2011 | Chromobox protein homolog 1 (Homo sapiens), P83916 | Potency, µM (highest dose often 114 µM), for inactives: at the highest dose activity change, negative = inhibition, actives largely listed as inhibitors; further: nearly all actives have a fitted effect of over 70% in size
Target sequence (P83916 whole entry, looked up): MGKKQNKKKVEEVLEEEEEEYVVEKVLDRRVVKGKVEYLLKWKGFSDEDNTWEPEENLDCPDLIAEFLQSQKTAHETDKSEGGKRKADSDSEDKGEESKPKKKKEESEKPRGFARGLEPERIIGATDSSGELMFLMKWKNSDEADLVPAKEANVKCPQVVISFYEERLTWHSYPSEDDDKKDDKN
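Compound inhibition of the preformed complex between 50 nM HP1-beta and 50 nM biotinylated H3K9me3 peptide was read by AlphaScreen. Buffer was PBS pH 7.4 with 0.01% Tween-20. Incubations ran 30 min at room temperature, with 10 ug/mL donor/acceptor beads.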
G9a inh – qHTS Assay for Inhibitors of Histone Lysine Methyltransferase G9a; G9a H3K9 monomethylation, AlphaScreen, 2 h; AID 504332, 2011; actives 8.8% (n = 350,000); Histone-lysine N-methyltransferase EHMT2 (Homo sapiens), Q96KQ7; Potency, µM (top dose mostly 102 µM), without a hit: top-dose activity, negative = inhibition, usual class: inhibitors; further: on the % scale 0 is the no-effect control and ±100 the full control effect; nearly all actives have a fitted effect of over 75% in size
Target sequence (Q96KQ7 913-1193 limits assumed): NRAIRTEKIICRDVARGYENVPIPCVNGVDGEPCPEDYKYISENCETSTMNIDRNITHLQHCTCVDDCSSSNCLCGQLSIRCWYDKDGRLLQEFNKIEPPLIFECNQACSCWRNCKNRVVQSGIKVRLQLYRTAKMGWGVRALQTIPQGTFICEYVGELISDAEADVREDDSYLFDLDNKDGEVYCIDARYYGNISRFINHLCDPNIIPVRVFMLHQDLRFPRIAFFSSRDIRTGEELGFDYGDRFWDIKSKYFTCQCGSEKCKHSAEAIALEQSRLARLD
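AlphaScreen read-out: biotin-H3K9 peptide (500 nM) methylation by 20 nM enzyme with 20 uM SAM, 2 h at room temperature after 15 min compound preincubation; anti-monomethyl H3K9 antibody plus donor/acceptor beads, 10 min dark.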
JMJD2A Tudor – qHTS Assay for Inhibitors of JMJD2A-Tudor Domain | actives 4.4% (n = 390,000) | AlphaScreen JMJD2A-Tudor / H3K4me3 peptide binding | Potency, µM (titrated, usually from 114 µM), without a hit: at the top dose activity change, negative = inhibition, actives largely listed as inhibitors | AID 504339, 2011; further: on the % scale 0 is the no-effect control and ±100 the full control effect; nearly all actives have a fitted effect of over 50% in size
L3MBTL1 block – qHTS Assay for the Inhibitors of L3MBTL1; Lethal(3)malignant brain tumor-like protein 1 (Homo sapiens), Q9Y468; AlphaScreen L3MBTL1–H3K9me1 peptide binding; Potency, µM (doses to about 57.1 µM), for the others: at the top dose activity, negative = inhibition, hits mostly inhibitors; actives 0.66% (n = 230,000); AID 485360, 2010; further: on the % scale 0 is the no-effect control and ±100 the full control effect; nearly all actives have a fitted effect of over 60% in size
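Read-out is AlphaScreen signal from streptavidin donor and nickel chelate acceptor beads (10 ug/mL final each) bridging L3MBTL1 (50 nM) and biotinylated K9-monomethylated H3(1-15) peptide (75 nM), after 30 min compound exposure at room temperature.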
Active calls of the source: *; [ ] = dose if it differs, or a comment. The call rests on the fitted dose curve; in most records, active means well fitted inhibition curve with a large enough effect; inconclusive means small, poorly fitted or top-dose-only effect; inactive means no such curve, though single readings can be large or run the other way. Potency means the concentration at half of the fitted maximal effect.

What do the screens show for `C/C(=N\Nc1ccc(C(=O)O)cc1)c1ccc(Br)cc1`?
BAZ2B inh: 50µM*; HP1b binding inh: inconclusive; JMJD2A Tudor: 71µM*; L3MBTL1 block: inconclusive

What do the screens show for `Cc1ccc(OCC(O)CN2CCOCC2)c(C)c1` (configuration not stated)?
BAZ2B inh: -36%; HP1b binding inh: 1%; G9a inh: 89µM*; JMJD2A Tudor: 89µM*; L3MBTL1 block: 9%

What do the screens show for `Cc1ccc(CN2CCc3nc(N4CCN(c5ccccc5F)CC4)ncc3C2)s1`?
BAZ2B inh: -28%; HP1b binding inh: 14%; G9a inh: -5%[59 µM]; JMJD2A Tudor: -19%

Results for Cc1ccc(S(=O)(=O)N2CCCC2C(=O)Nc2nc3ccccc3s2)cc1 (configuration not stated) ?
BAZ2B inh: 0%; HP1b binding inh: 3%; G9a inh: 16µM*; JMJD2A Tudor: -20%; L3MBTL1 block: -8%

Results for CCCCn1c(SCC(=O)OCC)nc2c1c(=O)[nH]c(=O)n2C ?
BAZ2B inh: 8%; HP1b binding inh: -10%; G9a inh: 10µM*; JMJD2A Tudor: -18%; L3MBTL1 block: 8%

What do the screens show for `Cc1ccc(-n2nc(C(=O)N(C)Cc3ccccc3)c3c4ccccc4n(C)c3c2=O)cc1`?
BAZ2B inh: 5%; HP1b binding inh: 24%; G9a inh: -29%[59 µM]; JMJD2A Tudor: -7%

How did CC(=O)NC(=S)Nc1ccc(NC(=O)COc2ccc(C(C)C)cc2)cc1 do in these assays?
BAZ2B inh: inconclusive; HP1b binding inh: 29%; G9a inh: inconclusive; JMJD2A Tudor: -1%; L3MBTL1 block: 2%

How did C=C(C)Cn1c(=O)c2c(nc3n2CCN3c2cc(C)cc(C)c2)n(C)c1=O do in these assays?
BAZ2B inh: -32%; HP1b binding inh: -8%; G9a inh: -30%[59 µM]; JMJD2A Tudor: inconclusive

How did Cc1cccc(NC(=S)NNC(=O)COc2ccc(Cl)cc2Cl)c1 do in these assays?
BAZ2B inh: -7%; HP1b binding inh: 5%; G9a inh: 8.9µM*; JMJD2A Tudor: -19%; L3MBTL1 block: -3%

How did COc1ccc(OCc2nn[nH]n2)cc1 do in these assays?
BAZ2B inh: -36%; HP1b binding inh: 16%; G9a inh: inconclusive; JMJD2A Tudor: -2%; L3MBTL1 block: 3%

Results for O=C(CCc1c[nH]c2ccccc12)N[C@@H](Cc1c[nH]c2ccc(O)cc12)C(=O)O ?
BAZ2B inh: -15%; HP1b binding inh: 14%; G9a inh: -19%; JMJD2A Tudor: -20%

Results for O=C(N/N=C/c1ccccn1)c1ccc([N+](=O)[O-])cc1 ?
BAZ2B inh: -38%; HP1b binding inh: 29%; G9a inh: -32%; JMJD2A Tudor: -17%; L3MBTL1 block: -18%

How did CCCCn1c(=O)[nH]c2nc3cc(NC(C)=O)ccc3nc2c1=O do in these assays?
BAZ2B inh: inconclusive; HP1b binding inh: -5%; JMJD2A Tudor: -16%

How did CCn1c2ccccc2c2cc(CN3CCN(Cc4ccccc4C)CC3)ccc21 do in these assays?
BAZ2B inh: 56µM*; HP1b binding inh: inconclusive; G9a inh: 1.8µM*; JMJD2A Tudor: 5.6µM*

Results for CN1CCN(c2ccc(NS(=O)(=O)c3ccc(Cl)cc3)cn2)CC1 ?
BAZ2B inh: -22%; HP1b binding inh: 32%; G9a inh: inconclusive; JMJD2A Tudor: -13%; L3MBTL1 block: -15%

How did COc1ccc(CN2CCCC(CO)(Cc3ccc(F)cc3)C2)cc1C (configuration not stated) do in these assays?
BAZ2B inh: -1%; HP1b binding inh: 19%; G9a inh: -1%; JMJD2A Tudor: -13%; L3MBTL1 block: 4%

How did CC1=NN(C(N)=S)C(=O)C1N=Nc1ccc(Cl)cc1 (configuration not stated) do in these assays?
BAZ2B inh: -6%; HP1b binding inh: inconclusive; G9a inh: 71µM*; JMJD2A Tudor: inconclusive; L3MBTL1 block: 4%

What do the screens show for `CCCc1c(O)nc(SCCN(CC)CC)n(C(=O)c2ccccc2)c1=O`?
BAZ2B inh: -32%; HP1b binding inh: 20%; G9a inh: 79µM*; JMJD2A Tudor: -30%; L3MBTL1 block: 2%

What do the screens show for `CC(C)(C)NC(=O)C(=O)NNC(=O)c1cccc(F)c1`?
BAZ2B inh: inconclusive; HP1b binding inh: 2%; G9a inh: 9%; JMJD2A Tudor: 10µM*

What do the screens show for `CCCCCCCCCCCCCCCCOCCOCCOCCOCCOCCOCCOCCOCCOCCOCCOCCOCCOCCOCCOCCOCCOCCOCCOCCOCCO`?
G9a inh: -5%[12.7 µM]

What do the screens show for `COc1ccc(-c2csc(NC(=O)c3ccoc3C)n2)cc1`?
BAZ2B inh: inconclusive; HP1b binding inh: 0%; G9a inh: 50µM*; JMJD2A Tudor: -14%; L3MBTL1 block: -13%

What do the screens show for `Cc1[nH]n(-c2ccccc2)c(=O)c1C(c1ccccc1C(=O)O)c1c(C)[nH]n(-c2ccccc2)c1=O`?
BAZ2B inh: -29%; HP1b binding inh: 34%; G9a inh: inconclusive; JMJD2A Tudor: -10%; L3MBTL1 block: 5%

Results for N=c1c2c(ncn1-c1ccccc1)Oc1ccc3ccccc3c1C2c1ccc2c(c1)CCO2 (configuration not stated) ?
JMJD2A Tudor: 35µM*

How did Oc1ccc2ccccc2c1C=Nc1ccc(Cl)cn1 do in these assays?
BAZ2B inh: -10%; HP1b binding inh: -20%; G9a inh: 1.8µM*; JMJD2A Tudor: 25µM*; L3MBTL1 block: -28%

What do the screens show for `COc1cccc(N2C(=O)CSC23C(=O)N(CC(=O)Nc2cccc(Cl)c2)c2ccccc23)c1` (configuration not stated)?
BAZ2B inh: 1%[57.1 µM]; HP1b binding inh: 13%; G9a inh: inconclusive; JMJD2A Tudor: -20%

Results for O=C(O)c1cccc(NC(=S)NC(=O)c2ccc(-c3ccccc3)cc2)c1 ?
BAZ2B inh: -36%; HP1b binding inh: 16%; G9a inh: 35µM*; JMJD2A Tudor: -3%; L3MBTL1 block: -10%
